From PubChem BioAssay (NCI)
This is part of a sample that, as a whole, favours compounds with a hit. Of some 83,000 tested, about 20% had one in any assay.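 How to read the values: 0–100, growth inhibition (40 = 60% inhibited); 0, no net growth; -100 to 0, cell death (-40 = 40% of starting cells died; -100 = all dead).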 Values without a mark were called inactive. Active and inactive are the calls of the source. How the source made its calls: active means growth percent below 10; inactive means the rest.

Assays:
Assay in all cases: NCI-60 one-dose screen, 48 h (100 = growth as untreated, 0 = no growth, -100 = all killed)
Conditions in all cases: 10 µM unless noted
[1] = tested on: HCT-15 colon
[2] = tested on: HT29 colon
[3] = tested on: SNB-75 CNS
[4] = tested on: SNB-19 CNS
[5] = tested on: U251 CNS
[6] = tested on: PC-3 prostate
[7] = tested on: SK-MEL-5 melanoma
[8] = tested on: UACC-62 melanoma
[9] = tested on: LOX IMVI melanoma
[10] = tested on: SK-MEL-28 melanoma

SMILES	growth [1]	growth [2]	growth [3]	growth [4]	growth [5]	growth [6]	growth [7]	growth [8]	growth [9]	growth [10]
O=C1C(=O)c2c(nc3ccc(Cl)cn23)-c2ccccc21	-100% (active)	-84.8% (active)	-87.7% (active)	-100% (active)	-100% (active)	-86.6% (active)	-100% (active)	-100% (active)	-100% (active)	-100% (active)
CC(NC(N)=S)c1ccccc1 (stereo not given)	104%	110%	95.1%	102%	105%	108%	99.6%	101%	85%	110%
O=C(c1ccc(N2CCOCC2)cc1[N+](=O)[O-])N1CCOCC1	96.2%	90.5%	31.8%	96.9%	105%	93.6%	136%	97%	98.3%	96.9%
COc1ccc(C2CC(c3ccc(Nc4ccnc5cc(Cl)ccc45)cc3)=NN2C(C)=O)cc1 (stereo not given)	44.2%	27.4%	75.8%	82.4%	62.8%	53.3%	5.89% (active)	54.8%	60.5%	70.2%
OC(c1cc(-c2cccc(Cl)c2)nc2ccccc12)C1CCCCN1 (stereo not given)	-61.9% (active)	-74.5% (active)	-5.41% (active)	18.1%	-85.1% (active)	-26.2% (active)	-67.5% (active)	-41.2% (active)	-90.7% (active)	-94.2% (active)
CCSc1ncc(Br)c(Sc2nc(N)nc3nc[nH]c23)n1	68.5%	62.3%	60.2%	121%	89.5%	80.1%	74.6%	19.3%	19.5%	152%
CC[C@H]1CN2CCc3cc(OC)c(OC)cc3C2C[C@@H]1CC1NCCc2cc(OC)c(OC)cc21 (stereo not given in full)	-18% (active)	-14.5% (active)	-52.2% (active)	-6.47% (active)	-10.2% (active)	-12% (active)	-88.7% (active)	-82% (active)	-27.8% (active)	-14.4% (active)
COc1cccc(-c2nc(-c3ccc(N)cc3)co2)c1	89.8%	87.2%	116%	113%	92.2%	98.2%	85.9%	90.3%	97%	111%
ICCC(c1ccccc1)(c1ccccc1)c1ccccc1	27.7%	2.63% (active)	50.3%	65.3%	23%	49.4%	-49.5% (active)	-35.3% (active)	16.3%	-70% (active)
Cc1ccc2c(c1)C(=O)/C(=C\Nc1ccc(C(N)=O)cc1)C(O)O2 (stereo not given)	85.9%	105%	74.8%	106%	85.6%	76.4%	104%	106%	85.3%	99.8%
CCn1cnc(C[C@H](NC(=O)[C@H](CCCCNC(=O)Nc2cc(C(F)(F)F)cc(C(F)(F)F)c2)NC(=O)Nc2cc(C(F)(F)F)cc(C(F)(F)F)c2)C(=O)OC)c1	48.1% [100 µM]	-99.4% [100 µM] (active)	-36.4% [100 µM] (active)	-36.5% [100 µM] (active)	-100% [100 µM] (active)	-38.5% [100 µM] (active)	-100% [100 µM] (active)	-88.3% [100 µM] (active)	-100% [100 µM] (active)	-99.5% [100 µM] (active)
COc1cc(/C=N/NC(=O)c2ccc(C(F)(F)F)nc2Nc2ccc(Cl)cc2C)ccc1O	27.9%	45.2%	19.7%	54.4%	33.8%	24.8%	-61.3% (active)	44.5%	33.7%	42.5%
COC(=O)N/N=C/c1coc2ccc(Cl)cc2c1=O	97%	95.4%	80.5%	98.4%	96.7%	74%	106%	93.9%	86.7%	100%
CC(=O)Nc1cc2c3c(cccc3c1)-c1ccccc1-2	79.4%	108%	60.1%	91.2%	75.3%	57.9%	102%	89%	75.9%	103%
